What all share (details): mRNA level, 48 h; actives raise or lower the signal
Read-out in assay [1]: Peroxisomal acyl-coenzyme A oxidase 1 (ACOX1) gene, ACOX1 (gene 51)
Nature of the assay: LTEA_HepaRG_ACOX1: Life Technologies and Expression Analysis (LTEA) Assay for Peroxisomal acyl-coenzyme A oxidase 1 (ACOX1) gene using HepaRG (AID 2283467). The method in brief: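 HepaRG cells, plated 48 h then switched to serum-free induction medium, were exposed in duplicate for 48 h to 8-point half-log concentrations up to 100 uM in 0.5% DMSO. ACOX1 mRNA was measured by qRT-PCR, normalized to ACTB/GAPDH/POLR2A, and fitted bidirectionally versus DMSO.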

Read-out in assay [2]: Alkaline Phosphatase, Placental (ALPP) gene, ALPP (gene 250)
The assay can be described thus: LTEA_HepaRG_ALPP: Life Technologies and Expression Analysis (LTEA) Assay for Alkaline Phosphatase, Placental (ALPP) gene using HepaRG (AID 2283468). The method in brief: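 HepaRG cells plated 48 h, then exposed in duplicate for 48 h in serum-free induction medium to 8-point half-log series from 100 uM in 0.5% DMSO. ALPP mRNA by TaqMan qRT-PCR, normalized to ACTB/GAPDH/POLR2A; bidirectional fit versus DMSO.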

Read-out in assay [3]: Bcl-2 (BAD) gene, BAD (gene 572)
The assay can be described thus: LTEA_HepaRG_BAD: Life Technologies and Expression Analysis (LTEA) Assay for Bcl-2 (BAD) gene using HepaRG (AID 2283469). An outline of the steps:
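Differentiated HepaRG cells were exposed in duplicate in 0.5% DMSO for 48 h to eight-point half-log concentrations up to 100 uM. BAD mRNA was measured by Fluidigm TaqMan qRT-PCR, normalized to ACTB, GAPDH and POLR2A, and fitted bidirectionally against DMSO.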

Read-out in assay [4]: Bcl-2 (BAX) gene, BAX (gene 581)
Nature of the assay: LTEA_HepaRG_BAX: Life Technologies and Expression Analysis (LTEA) Assay for Bcl-2 (BAX) gene using HepaRG (AID 2283470). An outline of the steps: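 HepaRG (human liver), 48 h exposure, duplicate wells. 8-pt curve, half-log from 100 uM, 0.5% DMSO. BAX transcript by TaqMan qRT-PCR; ACTB/GAPDH/POLR2A normalization; gain or loss vs DMSO baseline.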

Read-out in assay [5]: adenosine kinase (ADK) gene, ADK (gene 132)
Nature of the assay: LTEA_HepaRG_ADK: Life Technologies and Expression Analysis (LTEA) Assay for adenosine kinase (ADK) gene using HepaRG (AID 2283471). An outline of the steps:
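HepaRG (human liver), 48 h chemical exposure, 8-pt half-log series, top 100 uM, 0.5% DMSO vehicle. Readout: ADK mRNA by qRT-PCR vs housekeeping genes; bidirectional curve fit relative to DMSO baseline.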

Read-out in assay [6]: Alpha-fetoprotein (AFP) gene, AFP (gene 174)
The assay can be described thus: LTEA_HepaRG_AFP: Life Technologies and Expression Analysis (LTEA) Assay for Alpha-fetoprotein (AFP) gene using HepaRG (AID 2283472). The method in brief:
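HepaRG, single lot; 48 h post-plating -> serum-free induction medium; cpd 8-pt, 100 uM top, half-log, 0.5% DMSO, duplicate, 48 h. RNA -> qRT-PCR AFP, norm ACTB/GAPDH/POLR2A. Bidirectional fit vs DMSO.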

Read-out in the next assay: BCL2L11 (gene 10018)
Nature of the assay: LTEA_HepaRG_BCL2L11: Life Technologies and Expression Analysis (LTEA) Assay for Bcl-2 (BCL2L11) gene using HepaRG (AID 2283473). The method in brief:
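Differentiated human HepaRG cells were exposed 48 h in serum-free induction medium to eight half-log concentrations up to 100 uM in 0.5% DMSO, in duplicate. BCL2L11 mRNA was quantified by TaqMan qRT-PCR, normalized to ACTB, GAPDH and POLR2A; induction or repression fitted versus DMSO.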

Read-out in assay [7]: Apolipoprotein A-V (APOA5) gene, APOA5 (gene 116519)
The assay can be described thus: LTEA_HepaRG_APOA5: Life Technologies and Expression Analysis (LTEA) Assay for Apolipoprotein A-V (APOA5) gene using HepaRG (AID 2283474). The method in brief: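 Differentiated HepaRG cells in serum-free induction medium, exposed 48 h in duplicate to eight half-log concentrations topping at 100 uM (0.5% DMSO). APOA5 mRNA by Fluidigm TaqMan qRT-PCR, normalized to ACTB, GAPDH and POLR2A; bidirectional fit versus DMSO.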

Read-out in assay [8]: Apoptosis regulator Bcl-2 (Homo sapiens) (UniProt P10415)
Nature of the assay: LTEA_HepaRG_BCL2: Life Technologies and Expression Analysis (LTEA) Assay for Bcl-2 gene using HepaRG (AID 2283475). An outline of the steps: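 HepaRG, plated 48 h then switched to serum-free induction medium; dosed 48 h, 8 conc. (max 100 uM, half-log steps), duplicate, 0.5% DMSO. Lysis in RLT, RNA isolated, TaqMan qRT-PCR for BCL2; ACTB/GAPDH/POLR2A normalisation; bidirectional fit vs DMSO.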

Read-out in assay [9]: Bcl-2 (BID) gene, BID (gene 637)
The assay can be described thus: LTEA_HepaRG_BID: Life Technologies and Expression Analysis (LTEA) Assay for Bcl-2 (BID) gene using HepaRG (AID 2283476). An outline of the steps:
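Transcript levels of BID, measured by qRT-PCR and normalized to three housekeeping genes, were fitted bidirectionally against DMSO controls. Cells were HepaRG, dosed 48 h at up to 100 uM.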

Read-out in another assay: Caspase-3 (Homo sapiens) (UniProt P42574)
The assay can be described thus: LTEA_HepaRG_CASP3: Life Technologies and Expression Analysis (LTEA) Assay for cysteine-aspartic acid protease (CASP3) using HepaRG (AID 2283477). The method in brief: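 Differentiated HepaRG cells, plated 48 h, were treated in duplicate in serum-free induction medium for 48 h with eight half-log concentrations up to 100 uM in 0.5% DMSO. CASP3 mRNA measured by qRT-PCR, normalized to ACTB, GAPDH, POLR2A.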

Read-out in assay [10]: Cytochrome P450 (CYP24A1), CYP24A1 (gene 1591)
Nature of the assay: LTEA_HepaRG_CYP24A1: Life Technologies and Expression Analysis (LTEA) Assay for Cytochrome P450 (CYP24A1) using HepaRG (AID 2283478). The method in brief:
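HepaRG cells plated 48 h, then exposed in duplicate in serum-free induction medium for 48 h to 8-point half-log series from 100 uM in 0.5% DMSO. CYP24A1 mRNA by Fluidigm qRT-PCR, normalized to ACTB, GAPDH, POLR2A; bidirectional fit versus DMSO.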

Read-out in assay [11]: Cytochrome P450 (CYP1A2), CYP1A2 (gene 1544)
Nature of the assay: LTEA_HepaRG_CYP1A2: Life Technologies and Expression Analysis (LTEA) Assay for Cytochrome P450 (CYP1A2) using HepaRG (AID 2283479). An outline of the steps: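 Differentiated human HepaRG cells in serum-free induction medium exposed 48 hours in duplicate to 8 half-log concentrations from 100 uM, 0.5% DMSO. CYP1A2 mRNA quantified by qRT-PCR, normalized to ACTB, GAPDH and POLR2A; bidirectional fitting versus DMSO.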

Read-out in assay [12]: cysteine-aspartic acid protease (CASP8), CASP8 (gene 841)
Nature of the assay: LTEA_HepaRG_CASP8: Life Technologies and Expression Analysis (LTEA) Assay for cysteine-aspartic acid protease (CASP8) using HepaRG (AID 2283480). The method in brief: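 Differentiated HepaRG cells in serum-free induction medium, 48 h exposure, eight-point half-log series from 100 uM in 0.5% DMSO, duplicates. CASP8 mRNA by qRT-PCR, normalized to ACTB, GAPDH, POLR2A; bidirectional fit versus DMSO.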

Read-out in assay [13]: Cytochrome P450 (CYP2B6), CYP2B6 (gene 1555)
Nature of the assay: LTEA_HepaRG_CYP2B6: Life Technologies and Expression Analysis (LTEA) Assay for Cytochrome P450 (CYP2B6) using HepaRG (AID 2283481). An outline of the steps:
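Differentiated human HepaRG cells in serum-free induction medium, dosed in duplicate for 48 h over 8 half-log concentrations topping at 100 uM (0.5% DMSO). CYP2B6 mRNA measured by TaqMan qRT-PCR, normalized to ACTB, GAPDH, POLR2A; bidirectional fit versus DMSO.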

Read-out in assay [14]: Cytochrome P450 2C19 (Homo sapiens) (UniProt P33261)
The assay can be described thus: LTEA_HepaRG_CYP2C19: Life Technologies and Expression Analysis (LTEA) Assay for CYP2C19 using HepaRG (AID 2283482). The method in brief:
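Differentiated HepaRG cells in serum-free induction medium exposed 48 h in duplicate, 8 concentrations from 100 uM by half-log steps in 0.5% DMSO. CYP2C19 mRNA measured by TaqMan qRT-PCR, normalized to ACTB, GAPDH, POLR2A. Bidirectional fit versus DMSO.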

Read-out in the next assay: CYP2C8 (gene 1558)
The assay can be described thus: LTEA_HepaRG_CYP2C8: Life Technologies and Expression Analysis (LTEA) Assay for CYP2C8 using HepaRG (AID 2283483). The method in brief: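 Differentiated HepaRG cells in serum-free induction medium exposed 48 h in duplicate to 8 half-log concentrations from 100 uM in 0.5% DMSO. CYP2C8 mRNA by qRT-PCR normalized to ACTB, GAPDH, POLR2A; bidirectional fit versus DMSO.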

Read-out in another assay: CYP2C9 (gene 1559)
Nature of the assay: LTEA_HepaRG_CYP2C9: Life Technologies and Expression Analysis (LTEA) Assay for CYP2C9 using HepaRG (AID 2283484). The method in brief:
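Differentiated human HepaRG cells in serum-free induction medium were exposed 48 h to chemicals in 8-point half-log series from 100 uM (0.5% DMSO), in duplicate. CYP2C9 mRNA was measured by qRT-PCR, normalized to ACTB/GAPDH/POLR2A, with bidirectional fitting versus DMSO.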

Read-out in assay [15]: Broad substrate specificity ATP-binding cassette transporter ABCG2 (Homo sapiens) (UniProt Q9UNQ0)
The assay can be described thus: LTEA_HepaRG_ABCG2: Life Technologies and Expression Analysis (LTEA) Assay for ABC Transporter (ABCG2) using HepaRG (AID 2283465). An outline of the steps: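 Differentiated HepaRG cells were exposed for 48 h in serum-free induction medium to 8 half-log concentrations, top 100 uM, in 0.5% DMSO. ABCG2 mRNA was measured by qRT-PCR, normalized to ACTB, GAPDH and POLR2A, with bidirectional fitting versus DMSO.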

This passage reports outcome and AC50 results from PubChem BioAssay (EPA / NIEHS).

Each structure is given as a SMILES string. The source made the active and inactive calls. How the source made its calls: active means hit-call score of the fitted dose curve at least 0.9, where 1 is the maximum; inactive means score below 0.9.

Sequence of Caspase-3 (Homo sapiens) (P42574 whole entry, looked up): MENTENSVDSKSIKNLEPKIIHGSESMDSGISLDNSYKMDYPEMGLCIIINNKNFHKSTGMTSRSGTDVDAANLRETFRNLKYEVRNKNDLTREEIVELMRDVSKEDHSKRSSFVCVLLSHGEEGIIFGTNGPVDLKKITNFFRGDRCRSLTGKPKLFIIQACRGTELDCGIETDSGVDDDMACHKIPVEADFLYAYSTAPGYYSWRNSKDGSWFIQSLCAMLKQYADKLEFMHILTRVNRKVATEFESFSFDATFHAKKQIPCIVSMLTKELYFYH
Sequence of Apoptosis regulator Bcl-2 (Homo sapiens) (P10415 whole entry, looked up): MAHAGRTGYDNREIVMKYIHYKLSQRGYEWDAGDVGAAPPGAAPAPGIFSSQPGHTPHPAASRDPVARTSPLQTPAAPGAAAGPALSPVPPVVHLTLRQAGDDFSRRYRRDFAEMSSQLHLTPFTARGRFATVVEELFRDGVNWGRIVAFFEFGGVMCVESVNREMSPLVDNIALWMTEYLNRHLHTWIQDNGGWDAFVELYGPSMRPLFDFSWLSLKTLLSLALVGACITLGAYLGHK
Sequence of Cytochrome P450 2C19 (Homo sapiens) (P33261 whole entry, looked up): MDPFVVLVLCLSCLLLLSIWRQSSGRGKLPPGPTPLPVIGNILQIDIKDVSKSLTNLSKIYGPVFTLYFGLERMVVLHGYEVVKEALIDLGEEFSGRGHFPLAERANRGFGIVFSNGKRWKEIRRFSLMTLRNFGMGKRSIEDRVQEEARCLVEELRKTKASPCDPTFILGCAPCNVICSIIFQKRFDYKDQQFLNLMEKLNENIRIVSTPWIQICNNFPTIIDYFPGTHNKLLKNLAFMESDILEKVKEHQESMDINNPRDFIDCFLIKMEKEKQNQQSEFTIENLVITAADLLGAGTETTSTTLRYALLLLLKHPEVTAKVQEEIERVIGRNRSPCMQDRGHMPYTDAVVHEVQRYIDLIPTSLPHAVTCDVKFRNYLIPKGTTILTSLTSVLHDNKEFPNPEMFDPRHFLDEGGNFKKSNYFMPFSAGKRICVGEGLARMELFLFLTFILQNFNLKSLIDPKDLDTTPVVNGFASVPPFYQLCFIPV
Sequence of Broad substrate specificity ATP-binding cassette transporter ABCG2 (Homo sapiens) (Q9UNQ0 whole entry, looked up): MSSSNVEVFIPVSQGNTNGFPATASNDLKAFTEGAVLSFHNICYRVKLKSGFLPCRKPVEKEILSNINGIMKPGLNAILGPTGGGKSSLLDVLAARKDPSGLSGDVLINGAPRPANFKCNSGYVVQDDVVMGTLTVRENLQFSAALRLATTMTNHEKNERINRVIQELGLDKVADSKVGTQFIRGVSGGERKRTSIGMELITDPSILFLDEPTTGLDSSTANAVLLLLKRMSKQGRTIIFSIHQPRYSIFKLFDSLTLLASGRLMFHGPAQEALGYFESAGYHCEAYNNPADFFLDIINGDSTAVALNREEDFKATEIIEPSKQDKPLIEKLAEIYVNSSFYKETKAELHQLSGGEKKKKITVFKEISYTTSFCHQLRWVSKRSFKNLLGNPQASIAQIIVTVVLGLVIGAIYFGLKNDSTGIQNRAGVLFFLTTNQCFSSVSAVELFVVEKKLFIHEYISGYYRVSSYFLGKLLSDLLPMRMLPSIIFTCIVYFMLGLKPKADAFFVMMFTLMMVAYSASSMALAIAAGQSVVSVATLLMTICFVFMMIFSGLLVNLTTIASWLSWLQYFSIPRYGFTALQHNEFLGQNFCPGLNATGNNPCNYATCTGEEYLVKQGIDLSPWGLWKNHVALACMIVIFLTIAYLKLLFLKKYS

The AC50 is the concentration giving half of the maximal activity seen. For the compound `COP(=S)(OC)Oc1nc(Cl)c(Cl)cc1Cl`, the outcome in [1], in [2], in assay [3], in [4], in assay [5] and in assay [6] was inactive. Moreover, the outcome (in the assay with BCL2L11 (gene 10018); in assay [7]; in [8]; in [9]; with Caspase-3 (Homo sapiens); in assay [10]) was inactive. The result (in [12]; in assay [13]; in assay [14]; with CYP2C8 (gene 1558); with CYP2C9 (gene 1559)) was inactive. In assay [11], the AC50 is 66.5 µM (active).
On to `Cc1c(F)c(F)c(COC(=O)C2C(/C=C(\Cl)C(F)(F)F)C2(C)C)c(F)c1F` (configuration not stated), for which the compound was called inactive in [15], in [1], in assay [2], in [3], in assay [4] and in assay [5]. In addition, the result (in [6]; in assay [8]; in assay [9]; in the assay with Caspase-3 (Homo sapiens); in assay [10]; in assay [11]) was inactive. Moreover, the call (in assay [12]; in assay [13]; in assay [14]; with CYP2C8 (gene 1558); in the assay with CYP2C9 (gene 1559)) was inactive.
Regarding `CCCCOC(=O)c1ccccc1C(=O)OCCCC`, the call in [1], in [2], in assay [3], in assay [4], in assay [5] and in [6] was inactive. Further, the call (with BCL2L11 (gene 10018); in assay [8]; in assay [9]; in the assay with Caspase-3 (Homo sapiens); in assay [10]; in [11]) was inactive. For the same compound, the compound was classed as inactive (in assay [12]; in assay [13]; in [14]; in the assay with CYP2C8 (gene 1558); with CYP2C9 (gene 1559)).
